Values joined by “and” are separate entries in the source; they are usually repeats but may differ in a detail not shown here. Identical values can stand only once. Inconclusive results are not listed. Entries that show only a call come without a potency. Some compounds were tested as several samples or in several runs, with calls that do not always agree. Active and inactive are the calls of the source. Unless noted, calls come from the whole dose curve; as a rule, active = well fitted curve in the direction sought with a large enough effect in the repeat runs; inconclusive = weak or mixed curves; inactive = no such curve, though single readings can be large; an effect the other way counts as inactive or inconclusive.
Tests used:
[1] = molecular target: Progesterone receptor (Homo sapiens) (UniProt P06401); experiment: qHTS assay to identify small molecule agonists of the progesterone receptor (PR) signaling pathway (AID 1346784; calls by dose curve; note: nearly all actives have a fitted effect of over 30% in size)
Chain of Progesterone receptor (Homo sapiens) (P06401 whole entry, looked up): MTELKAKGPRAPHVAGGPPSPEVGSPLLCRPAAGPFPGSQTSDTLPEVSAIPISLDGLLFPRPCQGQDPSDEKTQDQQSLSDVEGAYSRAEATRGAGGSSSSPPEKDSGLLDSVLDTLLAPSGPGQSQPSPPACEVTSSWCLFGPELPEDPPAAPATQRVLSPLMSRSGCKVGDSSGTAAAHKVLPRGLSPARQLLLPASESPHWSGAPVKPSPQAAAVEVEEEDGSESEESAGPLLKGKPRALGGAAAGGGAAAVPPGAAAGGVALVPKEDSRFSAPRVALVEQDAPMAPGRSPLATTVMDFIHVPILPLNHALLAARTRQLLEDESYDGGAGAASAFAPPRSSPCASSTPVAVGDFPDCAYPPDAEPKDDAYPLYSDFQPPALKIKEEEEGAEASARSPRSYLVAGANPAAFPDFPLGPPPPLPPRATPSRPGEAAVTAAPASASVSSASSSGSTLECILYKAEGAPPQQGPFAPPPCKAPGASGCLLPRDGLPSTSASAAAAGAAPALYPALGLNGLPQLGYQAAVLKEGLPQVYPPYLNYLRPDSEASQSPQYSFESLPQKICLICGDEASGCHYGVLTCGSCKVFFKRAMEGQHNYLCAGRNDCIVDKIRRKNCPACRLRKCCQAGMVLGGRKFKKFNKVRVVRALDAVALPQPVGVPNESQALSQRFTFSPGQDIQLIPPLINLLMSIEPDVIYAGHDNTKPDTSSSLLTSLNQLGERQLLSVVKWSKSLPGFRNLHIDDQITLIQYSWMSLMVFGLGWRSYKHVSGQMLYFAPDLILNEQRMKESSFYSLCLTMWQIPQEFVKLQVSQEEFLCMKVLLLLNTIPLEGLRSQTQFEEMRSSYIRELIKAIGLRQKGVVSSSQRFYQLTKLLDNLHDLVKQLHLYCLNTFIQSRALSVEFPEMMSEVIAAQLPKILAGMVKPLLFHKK
Method in brief: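 Compounds were tested for PR agonism in HEK 293T cells bearing a beta-lactamase gene under UAS control. Treatment lasted 16 hr at 37C; signal came from fluorescence of a FRET substrate.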

[2] = qHTS assay to identify small molecule antagonists of the progesterone receptor (PR) signaling pathway - cell viability counter screen (AID 1346798); note: series mostly up to about 92 µM; nearly all actives have a fitted effect of over 50% in size
Method in brief: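 Following a 4 hr attachment, PR-UAS-bla HEK293T cells in charcoal-stripped FBS medium were exposed to compounds with R5020 for 16 hr; CellTiter-Glo was added and luminescence read after 30 min at room temperature.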

[3] = qHTS assay to identify small molecule agonists of the progesterone receptor (PR) signaling pathway - cell viability counter screen (AID 1346799; calls by dose curve; note: nearly all actives have a fitted effect of over 45% in size)
Method in brief: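 Here, 3,000 PR-UAS-bla HEK293T cells per well were treated with compounds for 16 hr after a 6 hr preincubation at 37C and 5% CO2; cell viability is the CellTiter-Glo luminescence signal.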

[4] = qHTS assay to identify small molecule antagonists of the TGF-beta/Smad signaling pathway - cell viability counter screen (AID 1346824); note: nearly all actives have a fitted effect of over 50% in size
Method in brief: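 SBE-bla HEK 293T cells, incubated overnight, then compound plus 0.25 ng/mL TGF-beta1 (stock added) for 5 hr at 37 C. Viability was read in the same wells by CellTiter-Glo luminescence after 30 min at room temperature.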

[5] = qHTS assay to identify small molecule agonists of the TGF-beta/Smad signaling pathway - cell viability counter screen (AID 1346829); note: top concentration of the series differs between compounds; nearly all actives have a fitted effect of over 45% in size
Method in brief: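 In parallel with the Smad reporter read, viability of HEK 293T cells stably carrying SBE-bla is quantified by ATP luminescence following 5 hr compound treatment.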

[6] = molecular target: Thyrotropin-releasing hormone receptor (Homo sapiens) (UniProt P34981); experiment: qHTS assay to identify small molecule antagonists of the thyrotropin-releasing hormone receptor (TRHR) signaling pathway (AID 1346877; active = well fitted inhibition curve with a large enough effect in the repeat runs, not every such curve was filed as active; note: series mostly up to about 51 µM)
Chain of Thyrotropin-releasing hormone receptor (Homo sapiens) (P34981 whole entry, looked up): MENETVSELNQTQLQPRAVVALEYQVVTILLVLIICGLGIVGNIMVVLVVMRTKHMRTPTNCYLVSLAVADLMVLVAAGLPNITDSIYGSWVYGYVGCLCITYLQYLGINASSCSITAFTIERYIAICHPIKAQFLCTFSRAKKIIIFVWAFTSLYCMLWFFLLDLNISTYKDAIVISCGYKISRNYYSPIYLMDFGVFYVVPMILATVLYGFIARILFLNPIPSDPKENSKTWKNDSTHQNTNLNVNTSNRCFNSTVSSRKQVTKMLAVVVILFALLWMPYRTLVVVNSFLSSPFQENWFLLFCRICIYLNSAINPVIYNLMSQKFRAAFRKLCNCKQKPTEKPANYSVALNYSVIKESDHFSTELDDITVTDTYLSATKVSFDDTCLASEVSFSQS
Method in brief: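 HEK293/TRHR cells, 18 h, 37 °C; Ca2+ dye 2 h; cpd 5 min RT; TRH 1 nM final; fluorescence read 3 min, 1 s intervals; 15 concs, triplicate.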

[7] = molecular target: Thyrotropin-releasing hormone receptor (Homo sapiens) (UniProt P34981); experiment: qHTS assay to identify small molecule agonists of the thyrotropin-releasing hormone receptor (TRHR) signaling pathway (AID 1346891; calls by dose curve; note: series mostly up to about 58 µM)
Method in brief: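 Screening of agonists relied on calcium signalling in HEK293 cells expressing human TRHR: dye loading 2 h at 37 °C preceded compound addition and a 3-min fluorescence time course.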

[8] = Human pregnane X receptor (PXR) small molecule agonists, qHTS cell viability counter screen (AID 1346977); note: nearly all actives have a fitted effect of over 50% in size
Method in brief: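 Tox21 qHTS format; PXR-Luc HepG2, 2,000/well, charcoal-stripped FBS 5%. Cpd exposure 24hr. Read: CellTiter-Fluor fluorescence, multiplexed with luciferase.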

[9] = Caspase-3/7 induction in CHO-K1 cells by small molecules, qHTS cell viability counter screen (AID 1346979); note: nearly all actives have a fitted effect of over 35% in size; note: potency is the fitted concentration of half-maximal effect
Method in brief: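 CellTiter-Fluor viability check, qHTS format: wild-type CHO-K1, 16hr compound treatment, 1hr reagent incubation, fluorescence read.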

[10] = Caspase-3/7 induction in CHO-K1 cells by small molecules, qHTS assay (AID 1346980); note: nearly all actives have a fitted effect of over 15% in size
Method in brief: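 Wild-type CHO-K1 cells exposed to compounds for 17hr at 37 C, 5% CO2. Caspase-3/7 activity then measured by Caspase-Glo 3/7 luminescence after 30min at room temperature.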

[11] = Caspase-3/7 induction in HepG2 cells by small molecules, qHTS cell viability counter screen (AID 1346981); note: nearly all actives have a fitted effect of over 30% in size; note: potency is the fitted concentration of half-maximal effect
Method in brief: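 Fluorescence read-out of live-cell protease activity (CellTiter-Fluor) after 1 hr with reagent. This was measured in the same wells as the caspase-3/7 luminescence, on HepG2 cells exposed to DMSO-dissolved compounds for 16 hr at 37 C.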

[12] = molecular target: Nuclear receptor subfamily 1 group I member 2 (Homo sapiens) (UniProt O75469); experiment: Human pregnane X receptor (PXR) small molecule agonists, qHTS assay (AID 1346982); note: nearly all actives have a fitted effect of over 35% in size; note: potency is the fitted concentration of half-maximal effect
Chain of Nuclear receptor subfamily 1 group I member 2 (Homo sapiens) (O75469 whole entry, looked up): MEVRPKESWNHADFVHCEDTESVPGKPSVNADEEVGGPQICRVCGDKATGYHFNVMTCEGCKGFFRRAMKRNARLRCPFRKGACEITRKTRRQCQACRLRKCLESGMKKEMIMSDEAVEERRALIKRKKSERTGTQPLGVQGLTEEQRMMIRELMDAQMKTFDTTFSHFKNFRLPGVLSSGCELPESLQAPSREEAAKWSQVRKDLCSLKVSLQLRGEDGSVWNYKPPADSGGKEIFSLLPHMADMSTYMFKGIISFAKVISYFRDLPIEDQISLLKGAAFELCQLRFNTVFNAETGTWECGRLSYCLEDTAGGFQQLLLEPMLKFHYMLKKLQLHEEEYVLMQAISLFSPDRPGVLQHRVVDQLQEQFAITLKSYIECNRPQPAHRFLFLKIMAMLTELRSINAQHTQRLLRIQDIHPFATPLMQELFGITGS
Method in brief: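 HepG2 PXR-Luc reporter line, 5% charcoal-stripped FBS; 5 hr pre-incubation, compound (DMSO) 24 hr at 37 C/5% CO2; ONE-Glo 30 min RT; luminescence read-out.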

[13] = molecular target: Cytochrome P450 2D6 (Homo sapiens) (UniProt P10635); experiment: Cytochrome P450 Family 2 Subfamily D Member 6 (CYP2D6) small molecule antagonists: luciferase reporter qHTS assay (AID 1671196); note: nearly all actives have a fitted effect of over 50% in size; note: potency is the fitted concentration of half-maximal effect
Chain of Cytochrome P450 2D6 (Homo sapiens) (P10635 whole entry, looked up): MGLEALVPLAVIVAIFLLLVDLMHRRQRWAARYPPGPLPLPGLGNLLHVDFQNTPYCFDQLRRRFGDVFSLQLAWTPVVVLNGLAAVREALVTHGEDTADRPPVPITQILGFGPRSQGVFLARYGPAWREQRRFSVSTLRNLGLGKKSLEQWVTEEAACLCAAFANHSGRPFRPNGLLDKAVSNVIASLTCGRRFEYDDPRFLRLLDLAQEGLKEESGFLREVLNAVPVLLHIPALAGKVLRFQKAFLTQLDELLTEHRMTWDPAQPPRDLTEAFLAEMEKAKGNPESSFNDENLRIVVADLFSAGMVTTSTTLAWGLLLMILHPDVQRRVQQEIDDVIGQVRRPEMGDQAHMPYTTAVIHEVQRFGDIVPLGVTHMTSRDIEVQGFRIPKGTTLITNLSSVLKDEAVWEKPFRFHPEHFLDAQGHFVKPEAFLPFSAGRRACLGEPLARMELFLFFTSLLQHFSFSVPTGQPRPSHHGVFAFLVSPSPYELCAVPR
Method in brief: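 Luminogenic proluciferin substrate, CYP2D6 enzyme; 10 min RT preincubation with compound, NADPH regeneration system added, 1 h RT. Stop/detection reagent, 20 min RT, luminescence read (RLU). Signal proportional to CYP activity.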

[14] = molecular target: Progesterone receptor (Homo sapiens) (UniProt P06401); experiment: qHTS assay to identify small molecule antagonists of the progesterone receptor (PR) signaling pathway (AID 1346795; active = well fitted inhibition curve with a large enough effect in the signal ratio in the repeat runs, not every such curve was filed as active; the % refers to the signal ratio; note: potency is the fitted concentration of half-maximal effect)
Method in brief: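 In HEK293T cells bearing the PR-UAS-bla reporter, compound effects on promegestone-driven (1 nM) beta-lactamase expression are assessed after 16 hr using a fluorescent FRET substrate incubated 2 hr at room temperature.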

[15] = qHTS assay to identify small molecule agonists of the TGF-beta/Smad signaling pathway (AID 1346859; active = well fitted activation curve with a large enough effect in the signal ratio in the repeat runs, not every such curve was filed as active; the % refers to the signal ratio; note: series mostly up to about 77 µM)
Method in brief: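 Each well held 4,000 SBE-bla HEK 293T cells incubated overnight before compound addition; 5 hr later the cleavable FRET substrate went on for 2 hr at room temperature, and fluorescence was read at two emissions.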

[16] = Caspase-3/7 induction in HepG2 cells by small molecules, qHTS assay (AID 1346978); note: nearly all actives have a fitted effect of over 15% in size
Method in brief: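 Wild-type HepG2 cells, 2,000/well, settled 5 hr at 37 C and 5% CO2, then compound-treated for 17 hr; caspase-3/7 activity read by luminescent Caspase-Glo 3/7 after 30 min at room temperature.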

SMILES | Potency [1] | Potency [2] | Potency [3] | Potency [4] | Potency [5] | Potency [6] | Potency [7] | Potency [8] | Potency [9] | Potency [10] | Potency [11] | Potency [12] | Potency [13] | Potency [14] | outcome [15] | Potency [16]
CCC(=O)/C=C/C1C(C)=CCCC1(C)C (stereo unspecified) | inactive | inactive | inactive | inactive | inactive | inactive | inactive | inactive | inactive | inactive | inactive | 34.5 µM (active) | inactive |  |  | 
CCn1c2ccccc2c2cc(N)ccc21 | inactive |  | inactive | inactive | inactive | inactive | inactive | inactive | 53.9 µM (active) and inactive and 43.3 µM (active) | inactive | inactive and 30.6 µM (active) | 5.39 µM (active) and 30.6 µM (active) and inactive | 703 nM (active) and 3.99 µM (active) and 10 µM (active) | 34.4 µM (active) | inactive | inactive
NC(N)=Nc1nc(CSCC/C(N)=N/S(N)(=O)=O)cs1 | inactive |  | inactive | inactive | inactive |  |  | inactive | inactive | inactive | inactive | inactive | inactive |  | inactive | 
CCCCC/C=C/CC1CC(=O)OC1=O (stereo unspecified) | inactive |  | inactive | inactive | inactive | inactive | inactive | inactive |  |  | inactive | inactive | inactive | inactive |  | 
CNC1(C)C2CCC(C2)C1(C)C (stereo unspecified) | inactive | inactive | inactive | inactive | inactive | inactive | inactive | inactive | inactive | inactive | inactive | inactive | inactive |  | inactive | inactive
O=C(O)Cn1cnnn1 | inactive |  |  | inactive | inactive | inactive | inactive | inactive | inactive | inactive | inactive | inactive | inactive |  |  | 
CC(C)(c1ccccc1)c1ccc(Nc2ccc(C(C)(C)c3ccccc3)cc2)cc1 |  |  |  | inactive | inactive | inactive | inactive | inactive |  |  | inactive | inactive | inactive |  | inactive | inactive
